Experimental data published in the supplement of paper PMC11732987, “Enantioselective OTUD7B fragment discovery through chemoproteomics screening and high-throughput optimisation” (Communications Chemistry, 2025).

What was measured:
Assay in all cases: log2 ratio of Biotin-Ahx-Ub-VS probe labelling (fragment/DMSO); higher = less target engagement (more negative = stronger competition), active = hit call of the paper (q ≤ 0.05, log2 ratio ≤ -1)
Conditions in all cases: compound concentration: 200 uM; treatment time: 3 h
OTUD6B = molecular target: T1, OTUD6B (UniProt Q8N6M0)
T1 sequence (whole entry): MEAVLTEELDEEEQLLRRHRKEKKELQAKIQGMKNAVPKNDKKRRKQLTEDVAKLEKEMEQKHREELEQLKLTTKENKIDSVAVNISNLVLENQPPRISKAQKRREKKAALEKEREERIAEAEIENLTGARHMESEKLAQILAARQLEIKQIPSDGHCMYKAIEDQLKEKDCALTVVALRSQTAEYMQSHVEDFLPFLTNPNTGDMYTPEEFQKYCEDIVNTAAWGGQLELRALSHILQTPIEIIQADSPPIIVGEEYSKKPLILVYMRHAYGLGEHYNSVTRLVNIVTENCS
How it was run: (§1)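 Using Biotin-Ahx-Ub-VS at 0.5 µM final for 1 h, DUBs were labelled in HEK293T lysate (495 µg per sample) that had first been treated in triplicate with fragment at 200 µM or vehicle for 3 h. NeutrAvidin enrichment, LysC and trypsin digestion and diaPASEF LC-MS/MS followed. Spectronaut label-free quantities were global-median-normalised. Values are average log2 fragment/vehicle ratios by unpaired t-test, using proteins with ≥2 unique peptides.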

OTUD7B = molecular target: T2, OTUD7B (UniProt Q6GQQ9)
T2 sequence (whole entry): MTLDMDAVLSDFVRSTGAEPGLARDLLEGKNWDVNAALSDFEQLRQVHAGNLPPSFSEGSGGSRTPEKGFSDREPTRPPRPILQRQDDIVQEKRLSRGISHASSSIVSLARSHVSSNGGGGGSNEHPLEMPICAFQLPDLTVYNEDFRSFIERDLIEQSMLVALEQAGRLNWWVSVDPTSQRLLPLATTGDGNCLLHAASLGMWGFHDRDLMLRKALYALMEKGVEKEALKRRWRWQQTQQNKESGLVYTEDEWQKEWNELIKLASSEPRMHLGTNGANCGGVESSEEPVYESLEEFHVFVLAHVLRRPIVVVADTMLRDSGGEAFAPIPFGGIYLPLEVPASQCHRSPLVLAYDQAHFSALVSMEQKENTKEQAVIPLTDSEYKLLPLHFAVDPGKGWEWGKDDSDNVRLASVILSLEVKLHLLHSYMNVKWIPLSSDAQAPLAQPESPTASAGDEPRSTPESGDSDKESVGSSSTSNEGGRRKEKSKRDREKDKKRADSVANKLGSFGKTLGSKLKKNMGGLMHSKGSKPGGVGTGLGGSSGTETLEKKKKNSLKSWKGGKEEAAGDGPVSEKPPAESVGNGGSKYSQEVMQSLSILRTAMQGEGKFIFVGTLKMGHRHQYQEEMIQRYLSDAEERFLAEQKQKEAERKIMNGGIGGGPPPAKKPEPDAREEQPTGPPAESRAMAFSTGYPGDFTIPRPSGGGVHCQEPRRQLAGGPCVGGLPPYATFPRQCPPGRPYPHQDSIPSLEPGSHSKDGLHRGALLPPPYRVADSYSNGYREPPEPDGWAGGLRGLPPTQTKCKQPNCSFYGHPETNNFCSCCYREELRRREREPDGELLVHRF
How it was run: as §1

PRPF8 = PRPF8 (UniProt Q6P2Q9)
How it was run: as §1

PSMD7 = molecular target: T3, PSMD7 (UniProt P51665)
T3 sequence (whole entry): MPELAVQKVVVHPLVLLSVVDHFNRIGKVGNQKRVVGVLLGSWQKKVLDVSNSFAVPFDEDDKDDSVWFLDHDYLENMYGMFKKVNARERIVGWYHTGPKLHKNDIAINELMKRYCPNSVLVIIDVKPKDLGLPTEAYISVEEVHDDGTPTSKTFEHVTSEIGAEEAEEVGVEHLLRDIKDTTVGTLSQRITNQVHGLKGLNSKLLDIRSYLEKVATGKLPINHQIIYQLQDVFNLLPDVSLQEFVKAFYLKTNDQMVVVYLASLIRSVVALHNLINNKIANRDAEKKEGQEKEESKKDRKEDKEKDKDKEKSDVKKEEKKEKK
How it was run: as §1

UCHL1 = UCHL1 (UniProt P09936)
How it was run: as §1

UCHL3 = molecular target: T4, UCHL3 (UniProt P15374)
T4 sequence (whole entry): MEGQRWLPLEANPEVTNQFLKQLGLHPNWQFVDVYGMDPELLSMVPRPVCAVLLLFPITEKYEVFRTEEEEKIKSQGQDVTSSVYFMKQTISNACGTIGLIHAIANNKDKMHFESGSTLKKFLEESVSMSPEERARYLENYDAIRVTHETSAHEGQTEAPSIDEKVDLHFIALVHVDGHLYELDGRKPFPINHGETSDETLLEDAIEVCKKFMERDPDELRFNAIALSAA
How it was run: as §1

UCHL5 = molecular target: T5, UCHL5 (UniProt Q9Y5K5)
T5 sequence (whole entry): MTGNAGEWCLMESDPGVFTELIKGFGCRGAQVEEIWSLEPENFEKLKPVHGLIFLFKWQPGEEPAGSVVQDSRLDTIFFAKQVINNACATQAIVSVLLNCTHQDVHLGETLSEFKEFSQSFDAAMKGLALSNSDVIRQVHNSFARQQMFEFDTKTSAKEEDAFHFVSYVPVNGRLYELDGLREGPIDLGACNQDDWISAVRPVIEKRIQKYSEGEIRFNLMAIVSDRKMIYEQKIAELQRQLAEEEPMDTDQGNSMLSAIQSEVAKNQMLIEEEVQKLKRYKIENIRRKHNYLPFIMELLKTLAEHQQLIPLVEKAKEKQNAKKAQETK
How it was run: as §1

USP10 = USP10 (UniProt Q14694)
How it was run: as §1

USP15 = molecular target: T6, USP15 (UniProt Q9Y4E8)
T6 sequence (whole entry): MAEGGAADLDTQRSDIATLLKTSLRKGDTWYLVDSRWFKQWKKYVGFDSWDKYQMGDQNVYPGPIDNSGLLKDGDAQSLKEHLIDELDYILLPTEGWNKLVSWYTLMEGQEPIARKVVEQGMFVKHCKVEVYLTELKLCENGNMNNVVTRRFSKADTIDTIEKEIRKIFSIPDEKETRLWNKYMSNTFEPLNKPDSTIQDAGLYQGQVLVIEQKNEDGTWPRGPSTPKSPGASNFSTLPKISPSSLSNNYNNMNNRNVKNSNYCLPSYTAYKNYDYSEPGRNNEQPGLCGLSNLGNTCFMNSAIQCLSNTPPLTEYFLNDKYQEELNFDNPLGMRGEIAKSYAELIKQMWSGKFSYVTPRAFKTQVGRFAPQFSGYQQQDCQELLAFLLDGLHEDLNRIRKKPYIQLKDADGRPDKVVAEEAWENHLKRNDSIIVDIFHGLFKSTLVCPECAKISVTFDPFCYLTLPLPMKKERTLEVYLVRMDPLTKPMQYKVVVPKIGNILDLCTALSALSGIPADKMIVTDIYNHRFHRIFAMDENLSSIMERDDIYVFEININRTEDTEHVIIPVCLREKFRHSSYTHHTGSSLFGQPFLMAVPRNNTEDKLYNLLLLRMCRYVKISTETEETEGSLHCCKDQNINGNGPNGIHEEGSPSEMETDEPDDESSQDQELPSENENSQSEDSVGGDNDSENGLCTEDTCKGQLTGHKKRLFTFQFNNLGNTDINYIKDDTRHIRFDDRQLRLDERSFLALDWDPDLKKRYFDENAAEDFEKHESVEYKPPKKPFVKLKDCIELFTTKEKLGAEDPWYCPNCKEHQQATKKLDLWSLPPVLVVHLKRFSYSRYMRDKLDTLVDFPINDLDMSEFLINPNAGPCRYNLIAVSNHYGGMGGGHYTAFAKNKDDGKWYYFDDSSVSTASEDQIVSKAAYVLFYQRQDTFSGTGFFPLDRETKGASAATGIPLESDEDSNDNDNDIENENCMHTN
How it was run: as §1

USP16 = USP16 (UniProt Q9Y5T5)
How it was run: as §1

Measured: log2 ratio of Biotin-Ahx-Ub-VS probe labelling

Sequence of USP16 (Q9Y5T5 whole entry, looked up): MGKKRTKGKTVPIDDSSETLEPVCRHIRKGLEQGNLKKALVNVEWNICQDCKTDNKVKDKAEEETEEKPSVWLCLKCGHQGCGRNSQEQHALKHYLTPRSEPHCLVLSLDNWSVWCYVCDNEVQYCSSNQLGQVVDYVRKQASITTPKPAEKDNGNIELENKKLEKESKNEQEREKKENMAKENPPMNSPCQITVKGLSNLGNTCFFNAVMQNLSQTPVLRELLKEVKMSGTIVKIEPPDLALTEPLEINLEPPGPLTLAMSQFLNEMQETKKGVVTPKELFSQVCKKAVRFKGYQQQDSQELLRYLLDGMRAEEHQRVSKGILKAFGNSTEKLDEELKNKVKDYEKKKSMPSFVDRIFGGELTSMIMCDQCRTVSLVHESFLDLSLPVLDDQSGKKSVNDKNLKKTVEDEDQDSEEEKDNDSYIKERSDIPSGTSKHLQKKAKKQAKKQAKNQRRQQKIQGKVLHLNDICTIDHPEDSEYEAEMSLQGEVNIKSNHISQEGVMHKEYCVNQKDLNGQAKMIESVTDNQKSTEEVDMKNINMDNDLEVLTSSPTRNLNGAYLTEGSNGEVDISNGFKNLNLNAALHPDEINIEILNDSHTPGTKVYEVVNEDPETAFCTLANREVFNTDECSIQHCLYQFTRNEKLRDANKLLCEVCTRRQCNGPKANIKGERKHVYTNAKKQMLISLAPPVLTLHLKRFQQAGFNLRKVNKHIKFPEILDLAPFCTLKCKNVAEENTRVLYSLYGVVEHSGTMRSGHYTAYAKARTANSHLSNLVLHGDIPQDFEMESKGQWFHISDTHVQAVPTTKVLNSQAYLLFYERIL
Sequence of UCHL1 (P09936 whole entry, looked up): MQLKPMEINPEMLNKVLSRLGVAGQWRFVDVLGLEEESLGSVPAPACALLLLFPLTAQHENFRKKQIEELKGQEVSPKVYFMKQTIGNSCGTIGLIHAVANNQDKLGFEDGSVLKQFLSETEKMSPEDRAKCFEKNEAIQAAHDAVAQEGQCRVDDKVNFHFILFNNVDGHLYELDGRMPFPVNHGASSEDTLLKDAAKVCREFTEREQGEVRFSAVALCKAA
Sequence of USP10 (Q14694 whole entry): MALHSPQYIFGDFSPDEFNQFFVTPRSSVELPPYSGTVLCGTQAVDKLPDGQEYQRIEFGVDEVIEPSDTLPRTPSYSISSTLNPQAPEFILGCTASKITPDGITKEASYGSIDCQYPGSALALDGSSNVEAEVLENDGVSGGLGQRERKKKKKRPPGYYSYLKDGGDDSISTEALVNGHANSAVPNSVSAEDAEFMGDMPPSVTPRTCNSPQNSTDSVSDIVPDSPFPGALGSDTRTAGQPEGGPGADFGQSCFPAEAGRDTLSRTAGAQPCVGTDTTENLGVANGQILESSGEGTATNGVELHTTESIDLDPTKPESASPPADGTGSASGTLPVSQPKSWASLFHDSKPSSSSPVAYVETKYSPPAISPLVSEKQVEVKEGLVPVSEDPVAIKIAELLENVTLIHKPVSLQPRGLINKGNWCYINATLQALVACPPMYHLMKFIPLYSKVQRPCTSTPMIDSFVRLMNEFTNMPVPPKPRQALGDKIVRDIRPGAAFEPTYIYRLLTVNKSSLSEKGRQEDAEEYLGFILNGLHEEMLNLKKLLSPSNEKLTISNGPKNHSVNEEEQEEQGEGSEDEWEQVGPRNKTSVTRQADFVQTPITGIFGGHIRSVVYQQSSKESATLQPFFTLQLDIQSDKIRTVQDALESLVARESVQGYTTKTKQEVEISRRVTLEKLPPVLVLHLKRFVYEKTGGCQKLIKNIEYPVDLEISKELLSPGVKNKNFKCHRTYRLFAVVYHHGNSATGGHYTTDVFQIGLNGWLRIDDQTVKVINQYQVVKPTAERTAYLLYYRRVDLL

O=C(CCl)N1CCN(C(=O)N2CCCCC2)CC1
active: OTUD6B -1.28 | OTUD7B -1.17 | UCHL1 -2.3
inactive: PRPF8 -0.0826 | PSMD7 -0.335 | UCHL3 -0.528 | UCHL5 -0.96 | USP10 -0.21 | USP15 -0.839 | USP16 0.0515
